Tests used:
Assay in all cases: PBM binding z-score (relative to random genomic background probes); higher = stronger binding; sequences stand for … in GC…GCGATTGACAGCGTAGAATGAAGG
[1] = system: FXR:RXRa (NR concentration 270 nM, RXRa partner concentration 90 nM)
Method in brief: (§1)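 For binding z-scores, the reference was random background probes on custom Agilent 4×180K protein-binding microarrays. These arrays were incubated 1 h with ligand-free nuclear receptor dimers in PBS pH 7.4, 2% milk, 0.02% Triton X-100, 1 mM DTT, 0.2 mg/mL BSA and 0.4 mg/ml salmon testes DNA. Fluorescence was scanned after antibody detection of each partner (one per run) and regression-normalized.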

[2] = system: LXRa:RXRa (NR concentration 270 nM, RXRa partner concentration 90 nM)
Method in brief: as §1

[3] = system: LXRa homodimer (NR concentration 270 nM)
Method in brief: as §1

[4] = system: LXRb:RXRa (NR concentration 270 nM, RXRa partner concentration 90 nM)
Method in brief: as §1

[5] = system: LXRb homodimer (NR concentration 270 nM)
Method in brief: as §1

[6] = system: PPARa:RXRa (NR concentration 270 nM, RXRa partner concentration 90 nM)
Method in brief: as §1

[7] = system: PPARg:RXRa (NR concentration 180 nM, RXRa partner concentration 90 nM)
Method in brief: as §1

[8] = system: PPARg:RXRa 270nM:90nM, anti-RXR (NR concentration 270 nM, RXRa partner concentration 90 nM)
Method in brief: as §1

[9] = system: PPARg:RXRa 30nM:10nM, anti-RXR (NR concentration 30 nM, RXRa partner concentration 10 nM)
Method in brief: as §1

[10] = system: PPARg:RXRa 90nM:30nM, anti-RXR (NR concentration 90 nM, RXRa partner concentration 30 nM)
Method in brief: as §1

[11] = system: PPARg:RXRa DBDmut IVT, anti-RXR (DBD mutation: RXRa K156A/R161A, NR concentration 270 nM, RXRa partner concentration 90 nM)
Method in brief: as §1

[12] = system: PPARg:RXRa IVT, anti-PPARg (NR concentration 270 nM, RXRa partner concentration 90 nM)
Method in brief: as §1

[13] = system: PPARg DBDmut:RXRa IVT, anti-PPARg (DBD mutation: PPARg1 K132A/R137A, NR concentration 270 nM, RXRa partner concentration 90 nM)
Method in brief: as §1

[14] = system: PPARg DBDmut IVT, anti-PPARg (DBD mutation: PPARg1 K132A/R137A, NR concentration 270 nM)
Method in brief: as §1

[15] = system: PPARg homodimer (NR concentration 180 nM)
Method in brief: as §1

[16] = system: PXR:RXRa (NR concentration 270 nM, RXRa partner concentration 90 nM)
Method in brief: as §1

[17] = system: PXR homodimer (NR concentration 270 nM)
Method in brief: as §1

[18] = system: RARa:RXR (NR concentration 270 nM, RXRa partner concentration 90 nM)
Method in brief: as §1

[19] = system: RARa homodimer (NR concentration 270 nM)
Method in brief: as §1

[20] = system: RARb:RXRa (NR concentration 270 nM, RXRa partner concentration 90 nM)
Method in brief: as §1

Sequence	PBM binding z-score [1]	PBM binding z-score [2]	PBM binding z-score [3]	PBM binding z-score [4]	PBM binding z-score [5]	PBM binding z-score [6]	PBM binding z-score [7]	PBM binding z-score [8]	PBM binding z-score [9]	PBM binding z-score [10]	PBM binding z-score [11]	PBM binding z-score [12]	PBM binding z-score [13]	PBM binding z-score [14]	PBM binding z-score [15]	PBM binding z-score [16]	PBM binding z-score [17]	PBM binding z-score [18]	PBM binding z-score [19]	PBM binding z-score [20]
CCTCGGAGGACAAAAGGTCAGAGCTGTCCGCTTT	3.66	4.52	2	3.34	-0.114	3.96	1.65	3.76	1.1	3.22	1.07	1.62	-0.684	-1.47	4.04	3.72	0.0706	4.59	0.836	4.61
AGAACGAGGGCACCCTGAGTTGATAGCAGAGTAG	0.236	0.52	-0.169	-0.0951	-0.924	1.6	1.55	1.27	0.134	0.693	3.24	2.84	0.579	-0.333	0.0786	1.29	0.283	0.732	-0.996	2.16
CCTTACGGGTCACTGACAGGTTATAGCCTTTGGA	5.57	4.01	0.368	3.43	-0.148	4.99	4.28	4.31	1.31	2.99	2.98	3.74	0.266	0.106	3.2	3.83	-0.0377	4.93	0.735	3.95
CAAACTAGGTCAGCGGAAGGTCAAAGTCCGCATG	4.7	5.1	3.95	4.3	0.622	5.61	7.65	6.54	4.12	6.37	7.81	8.08	3.33	1.19	5.64	5.42	1.11	6.59	1.75	4.89
GCTGCTAGGTCAGGTTGGTCACCTAACGGGTACG	1.01	0.907	-0.299	0.43	-0.281	1.56	0.627	1.15	-0.264	0.22	2.48	2.8	-1.27	-1.36	0.888	0.48	-0.213	1.27	0.0555	3.39
CAAACTAGGTCACCGGAAGGACAAAGTCCGCATG	4.67	3.57	0.547	2.71	0.36	5.63	9.49	7.51	6.09	7.18	8.34	9.2	4.33	1.54	2.4	2.89	0.127	4.17	0.734	4.69
CAAACTAGGTCACGAAAGGTCATAGTCGAATGAC	7.43	7.78	7.34	6.95	2.21	6.37	10.5	8.43	7.64	8.8	8.9	9.17	2.98	2.98	6.62	6.74	2.77	7.32	3.5	5.58
CCTAGTTGGTCATGAGGTCACACACCGGATATGA	4.57	4.17	2.56	4	0.753	4.65	4.15	4.5	2.25	3.46	2.85	4.41	1.13	0.4	4.56	5.34	2.23	5.4	2.94	4.14
CAAACTAGGTGACGAAAGGTCAAAGTCGAATGAC	5.48	6.5	5.58	5.5	2.04	6.16	8.73	7.47	4.53	7.2	8.02	7.93	1.7	2.14	4.87	5.93	1.38	6.62	1.88	4.82
CCTACTAGGCCACGAAAGGTCATTGATTCAGTGA	4.02	5.66	5.5	4.32	0.558	4.84	5.77	5.3	2.35	4.43	6.91	6.28	0.693	0.0553	3.43	5.44	1.96	5.45	2.79	4.06
TCATATAGGTAATACAGGGGAAAGTCGGCATCTA	1.29	1.31	0.263	1.21	0.513	1.55	1.01	2.49	4.47	3.25	4.42	2.56	1.36	0.581	0.957	0.783	0.581	1.08	0.911	0.566
TCTAGTTAGTCAAAGGTCACACACTCGAAATGCG	5.6	5.78	4.78	5.34	1.76	5.98	8	7.8	6.86	8.1	2.7	4.43	1.17	3.06	5.38	5.63	2.01	6.72	3.05	4.74
TCTCGGAGGACACGAAAGGTCGGAGCTCGACATC	1.02	1.14	-0.0519	0.48	-0.636	1.51	0.269	1.36	1.93	1.73	1.24	0.486	-0.405	-0.523	0.582	1.38	-0.652	1.61	-0.809	2.56
TCATATAGGTAAACAGGTGAAGGTCCGTAAGTTA	0.526	0.84	0.00797	0.841	-0.136	2.21	2.67	3.2	4.31	3.46	4.86	4.7	1.09	0.987	1.53	0.741	0.241	0.898	0.337	0.842
ATATGTAGGTTATCGGGTCATTCAATTTGCGCAT	3.06	3.55	1.95	3.51	0.979	5.11	7.6	6.31	3.98	6.15	7.45	7.56	2.44	2.36	2.28	3.43	1.39	3.8	1.75	2.87
TCTGCTAGGTAAGTTGGTCAGCTAACGAGCTGCC	-0.553	-0.651	-0.909	-0.852	-0.795	-0.166	-0.748	0.411	1.22	0.642	0.619	0.862	-0.126	-0.493	-1.41	-0.474	-1.39	-0.538	-1.81	-0.235
CGAACTTGGTCAAGGACAGTGAATCTCCGCACGC	0.162	-0.375	-0.73	-0.622	-1.03	-0.114	0.382	0.0325	-0.999	-0.567	1.01	0.689	-0.557	-0.422	-0.784	-0.25	-0.515	-0.377	-0.435	1.34
CCTTACGGGTCACCGACAGGTTATAGCATTTGGA	6.22	4.88	0.46	3.96	-0.223	5.69	6.3	5.64	2.16	4.6	2.51	4.22	0.292	0.016	3.32	4.11	-0.087	5.27	0.277	4.52
CGAACTAGGTCATGGACAGTGAATCTCCGCACGC	3.63	2.28	0.076	1.46	-0.358	4.61	7.41	6.4	3.88	6.02	8.13	8.2	2.01	1.53	1.69	1.36	-0.279	2.43	0.353	3.61
TCGAGTAGGTTACCAATGGGGGATTCAGCTTTCT	0.454	1	-0.159	2.46	5.29	1.74	0.645	2.31	1.35	2.08	3.04	3.87	3.52	5.09	0.376	1.15	-0.444	1.17	-0.393	1.06
CAAACTAGCTCACGAAAGGTCAAAGTCGAATGAC	4.81	5.42	5.5	5.58	2.21	5.38	2.42	4.26	1.46	3.03	0.734	2.28	0.536	0.187	3.91	5.52	1.75	6.04	2.13	4.4
CCTCGGAGGACAACAGGAGGCCAGAGCTGCCAGA	-0.418	-0.512	-0.358	-1.07	-0.956	-0.509	0.0998	-0.942	-0.765	-0.807	-0.393	-0.707	-0.633	-1.31	-0.602	-0.549	-0.283	-0.45	-0.398	1.07
CCTTACGGGTCACTGACAGGTTATAGTATTTGGA	5.25	4.01	0.456	3.4	0.163	4.95	4.75	4.34	1.8	2.96	3.44	3.9	0.845	0.452	2.3	3.46	0.317	4.47	0.728	3.93
CGTCCAAGGTCCGAGAGGTCAGTGAATGCCGAGT	2.4	1.89	1.06	1.86	-0.631	2.26	-0.135	0.688	-0.759	-0.083	-0.0478	0.0193	-1.25	-0.955	2.31	3.19	1.56	2.87	0.494	3.23
CGTCCATGGTCATAGGAGGTCAGTGAAGACAGAT	1.81	3.6	1.31	2.3	-0.0706	2.59	0.994	1.19	-0.128	0.421	0.484	2.01	-0.127	-0.368	2.09	3.77	0.616	2.79	0.333	2.91
ATCTCTAGGTAACCCAGTTCAGTGAATGCCGAAC	0.242	0.741	0.606	0.843	0.72	1.72	1.52	1.69	0.311	1.12	4.06	4.47	1.33	1.28	1.12	1.64	1.23	0.719	0.547	0.652
